# The panel holds about 83,000 compounds, 20% with a hit somewhere; the sample as a whole holds those more often.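 Single-concentration screen, 48 h exposure, 96-well plates. Endpoint: percent growth. Below 10 = active.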 Unmarked numbers belong to inactive results. Active and inactive are the calls of the source.
# Tests used:
# Test in all cases: NCI-60 one-dose screen, 48 h (100 = growth as untreated, 0 = no growth, -100 = all killed)
# Conditions in all cases: 10 µM
# [1] = system: SR leukemia
# [2] = system: RPMI-8226 leukemia
# [3] = system: OVCAR-8 ovarian
# [4] = system: OVCAR-5 ovarian
# [5] = system: OVCAR-4 ovarian
# [6] = system: SK-OV-3 ovarian
# [7] = system: IGROV1 ovarian
# [8] = system: OVCAR-3 ovarian
# [9] = system: HS 578T breast
# [10] = system: NCI/ADR-RES ovarian
Structure (SMILES),growth [1],growth [2],growth [3],growth [4],growth [5],growth [6],growth [7],growth [8],growth [9],growth [10]
CC1(C)[C@@H](NCO)CC[C@]2(C)[C@H]3C(=O)C=C4[C@@H]5C[C@](C)(CO)CC[C@]5(C)CC[C@@]4(C)[C@]3(C)CC[C@@H]12,10.3%,-1.48% (active),70.9%,66.1%,55.4%,92.8%,53.8%,85.4%,44%,56%
O=C(/C=C/Nc1ccc(F)cc1F)c1ccc2c(c1)Nc1ccccc1S2,31.7%,78.2%,64.6%,86.8%,68.2%,95.2%,77.9%,100%,63%,57.1%
COc1cc2c(cc1OC)/C(=C\c1sc(Nc3ccc(O)cc3)nc1O)C(C(=O)O)=N2,17%,16.1%,22.8%,34.6%,54%,47.3%,34.3%,3.64% (active),31%,85.4%
N#Cc1c(-c2ccc(Cl)cc2)cc(-c2ccccc2)nc1OCc1ccccc1,42.2%,60.3%,93%,92.9%,76.9%,83.1%,87%,97.9%,85.2%,76%
Cc1ccc(-c2nc(Nc3ccccc3C(=O)O)c3ccccc3n2)cc1,18.6%,17.1%,30.5%,65.9%,21.8%,31.3%,31.1%,6.01% (active),-9.53% (active),5.16% (active)
COc1ccc2ncc(C#Cc3cncc(C(=O)Nc4ccc(CN5CCN(C)CC5)c(C(F)(F)F)c4)c3)n2n1,-26.3% (active),-26.3% (active),-49.2% (active),-94.5% (active),-75.2% (active),49.8%,-76.1% (active),-93.2% (active),-2.29% (active),-81.4% (active)
CCOC(=O)C1=C(N)N(c2ccccc2)C2=C(C(=O)CC(C)(C)C2)C1c1ccccc1OC (stereo not given),95%,100%,108%,103%,102%,98.2%,96.9%,112%,106%,96.6%
Cc1ccc(C(=O)CSc2nnc(-c3c[nH]c4ccccc34)n2-c2ccccc2)cc1,53%,58.9%,11.3%,13%,-15.6% (active),24%,24.2%,65.2%,-0.727% (active),-27.7% (active)
O=C(CSc1nnc(-c2c[nH]c3ccccc23)n1-c1ccccc1)Nc1ccc(C(=O)/C=C/c2ccc(Cl)cc2)cc1,70.8%,4.94% (active),85.5%,98.2%,74.8%,80.7%,74.7%,69.6%,73.2%,92.9%
COc1ccc2[nH]c(=O)c(CSc3cccc(N)c3)cc2c1,39.1%,44.8%,59.2%,91.6%,49.8%,94.5%,74.1%,66.9%,95%,73%
COc1cc(-c2nc3cc(Cl)c(Cl)cc3[nH]2)ccc1OCc1nnc(-c2ccc(Br)cc2)o1,-34.4% (active),-23.2% (active),15.7%,39.6%,-92.2% (active),-11.1% (active),42%,-47.6% (active),-22.5% (active),22%
CC(=O)OC[C@@]1(C)C2CC[C@]3(C)C(CC=C4C5CC(C)(C)CC[C@]5(C(=O)Nc5ccccc5)CC[C@]43C)[C@@]2(C)C[C@@H](OC(C)=O)[C@@H]1OC(C)=O (stereo not given in full),17%,10.7%,32.7%,81.4%,33.4%,45.2%,45.1%,38.9%,52.3%,31.2%
N#Cc1ccc(-c2nn(-c3ccc(C(=O)O)cc3)cc2CNc2ccc(Oc3ccccc3)cc2)cc1,37.3%,22.4%,39.2%,81.1%,73.7%,111%,74.7%,45.1%,53.9%,17.1%
O=C(Cc1ccc2c(c1)CN(C1CCC(=O)NC1=O)C2=O)NCc1cccc2ccccc12 (stereo not given),13.6%,18%,-3.71% (active),-11% (active),-2.52% (active),-7.7% (active),-13.5% (active),-22.3% (active),-11.3% (active),-18.5% (active)
COc1cc(C2CC(c3ccc(C)cc3)=Nc3c(N)nc(N)nc3N2)ccc1Oc1nc(Nc2ccc(F)cc2)nc(N(C)C)n1 (stereo not given),0.613% (active),22.3%,61.2%,99.6%,50.9%,100%,53.8%,56.2%,57.6%,51.7%
CCOC(=O)c1c(CSc2ccccc2)n(C)c2cc(CN(C)C)c(O)c(CN(C)C)c12,21.4%,28.5%,30.4%,63.4%,36.5%,87%,25.4%,13.8%,44.3%,76.4%
CC[C@]12C=CCN3CC[C@@]4(c5cc(C#CCNc6ccc(C)c(Nc7nccc(-c8cccnc8)n7)c6)c(OC)cc5N(C)[C@H]4[C@@](O)(C(=O)OC)[C@@H]1OC(C)=O)C32 (stereo not given in full),21.3%,38.5%,48.6%,81.9%,41.4%,110%,60.7%,48.1%,55.7%,54.4%
COC(=O)C[C@](O)(CCCC(C)(C)O)C(=O)O[C@H]1C(OC)=C[C@@]23CCC(=O)N2CCc2cc4c(cc2[C@@H]13)OCO4,80.6%,106%,107%,102%,90.1%,103%,93%,94.8%,87.9%,102%
N#C/C(=C\c1ccc(N(c2ccccc2)c2ccccc2)cc1)C(N)=O,69.1%,19.8%,75.1%,-60.6% (active),4.67% (active),56%,-21.2% (active),3.69% (active),99.2%,57.4%
COc1ccc(CN2[C@H](C(=O)NCCCCCCC(=O)NO)Cc3c([nH]c4ccccc34)[C@H]2C2CC2)cc1,16%,15.7%,2.69% (active),-21.2% (active),40.6%,-33.5% (active),-42.4% (active),3.23% (active),-1.3% (active),61.9%
COc1ccc(NC(=O)Cn2c(/C=C/c3ccc(N(C)C)cc3)nc3ccccc3c2=O)cc1,72.5%,57.1%,21%,66.4%,58.7%,24.7%,47.2%,26.9%,65.7%,32.2%
OCc1[nH]nc2cc(Nc3ncc4ccc(Br)c(OC5CCC(O)CC5)c4n3)ccc12 (stereo not given),3.06% (active),3.2% (active),8.63% (active),-17.9% (active),4.77% (active),13.7%,-12.4% (active),2.95% (active),-28.5% (active),-3.04% (active)
O=C(CSc1nnc(-c2c[nH]c3ccccc23)n1-c1ccccc1)Nc1ccc(C(=O)/C=C/c2cccc([N+](=O)[O-])c2)cc1,75.2%,13.9%,97.2%,103%,84.2%,106%,82.9%,103%,74%,96.3%
COc1ccc(C(=O)NC(=S)N2CCN(c3ncnc4c3cnn4-c3ccccc3)CC2)cc1,12.3%,72.6%,51.3%,79.3%,54.1%,7.3% (active),66.4%,83.1%,51%,61.7%
CC(=O)Nc1ccc(-c2cn(-c3cccc(C(=O)Nc4ccc(F)c(C(F)(F)F)c4)c3)nn2)cn1,34.6%,66.6%,2.67% (active),89.1%,13.5%,90.8%,43.2%,24.9%,7.97% (active),86.3%
CCCn1c(=O)c2[nH]c(-c3ccc(OCc4nc5ccc(C(F)(F)F)cc5[nH]4)cc3)nc2n(CCC)c1=O,24.6%,28.1%,-7.74% (active),82.3%,60%,90.7%,62.7%,52.5%,33.4%,55.8%

# — PubChem BioAssay (NCI)
